The source of these data is PubChem BioAssay AID1332 (Southern Research Institute, 2008).

≈ marks a conversion by molar mass, not a printed value. In all, about 1,100 compounds went through this assay and about 170 (15%) were called active. No rule for the calls is given here. A selection follows. Non-standard residues stand in square brackets, D forms with d. Residues, ends and D or L forms follow the SMILES beside them. *: point of attachment. Sta = CC(C)C[C@H](N)[C@@H](O)CC(=O)O; Isovaleryl = CC(C)CC(=O)* Where only a bound is given, the exact number is not on record here.

A short description of this experiment: Mycobacterium tuberculosis H37Rv growth inhibition, confirmatory dose response, cytotoxicity (AID 1332).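 As to CC50: Vero cells exposed to compounds for 72 hours.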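 As to IC50: bacteria incubated 7 days before adding Alamar blue readout reagent.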 Conditions: M. tuberculosis H37Rv growth inhibition; CC50: measured here: Vero cell cytotoxicity; IC50: measured here: IC50 H37Rv replicates.
As usually defined, the CC50 is the concentration giving 50% cytotoxicity. A higher CC50 goes with better tolerance by the cells. By IC50 is commonly meant the concentration that gives 50% inhibition. High values mean weaker potency, low ones greater potency. `CCc1nc(N)nc(N)c1-c1ccc(Cl)cc1`: the CC50 was 1.26 µg/mL (≈ 5.06 µM), the IC50 came out at 7.67 µg/mL (≈ 30.8 µM) and the outcome was active.
The matching figures for `C[C@H]1CCC2(NC1)O[C@H]1C[C@H]3[C@@H]4CC[C@H]5C[C@@H](O[C@@H]6O[C@H](CO)[C@H](O[C@@H]7O[C@H](CO)[C@@H](O)[C@H](O[C@@H]8OC[C@@H](O)[C@H](O)[C@H]8O)[C@H]7O[C@@H]7O[C@H](CO)[C@@H](O)[C@H](O)[C@H]7O)[C@H](O)[C@H]6O)CC[C@]5(C)[C@H]4CC[C@]3(C)[C@H]1[C@@H]2C` (stereo not given in full): 3.98 µg/mL (≈ 3.85 µM), greater than 20 µg/mL and “inactive”.
The like results for `C[C@@H]1C[C@H]2[C@@H]3C[C@H](F)C4=CC(=O)C=C[C@]4(C)[C@@]3(Cl)[C@@H](O)C[C@]2(C)[C@H]1C(=O)COC(=O)C(C)(C)C` were, in that order, greater than 6 µg/mL, greater than 20 µg/mL and “inactive”.
Turning to `CN[C@@H]1[C@H](O)[C@H](NC)[C@H]2O[C@@]3(O)C(=O)C[C@@H](C)O[C@H]3O[C@@H]2[C@H]1O`, the IC50 was determined as 7.14 µg/mL (≈ 21.5 µM) and the compound was called active.
The like results for `C/C(=C(/CCO)SSCC1CCCO1)N(C=O)Cc1cnc(C)nc1N` (stereo not given) were, in that order, greater than 20 µg/mL and “inactive”.
The like results for `C=Cc1c(C)c2cc3nc(cc4[nH]c(cc5nc(cc1[nH]2)C(C)=C5CCC(=O)O)c(CCC(=O)O)c4C)[C@@]1(C)C3=CC=C(C(=O)OC)C1C(=O)OC` (stereo not given in full) were, in that order, greater than 20 µg/mL and “active”.
The matching figures for `CC(O)(P(=O)(O)O)P(=O)(O)O`: greater than 20 µg/mL and “inactive”.
For `O=C(CCNNC(=O)c1ccncc1)NCc1ccccc1`, the IC50 was determined as 0.393 µg/mL (≈ 1.32 µM) and the result was active.
The like results for `CC(C)(C)NC(=O)[C@@H]1C[C@@H]2CCCC[C@@H]2CN1C[C@@H](O)[C@H](Cc1ccccc1)NC(=O)[C@H](CC(N)=O)NC(=O)c1ccc2ccccc2n1` were, in that order, 17.3 µg/mL (≈ 25.7 µM) and “active”.
The matching figures for `C[C@@H]1CC[C@H]2[C@@H](C)C(=O)O[C@@H]3OC4(C)CC[C@@H]1[C@]32OO4`: greater than 20 µg/mL and “inactive”.
The like results for `CN1CC[C@]23c4ccccc4N[C@H]1[C@]21CCN(C)[C@H]3Nc2ccccc21` were, in that order, greater than 20 µg/mL and “inactive”.
As to `CC(=O)c1ccc2c(c1)N(CCCN1CCC(CCO)CC1)c1ccccc1S2`, the concentration for half-maximal inhibition (IC50) is greater than 20 µg/mL and the outcome was inactive.
The matching figures for `OCCOCCN1CCN(C(c2ccccc2)c2ccc(Cl)cc2)CC1` (stereo not given): greater than 20 µg/mL and “inactive”.
As for `O=C(O)COCCN1CCN(C(c2ccccc2)c2ccc(Cl)cc2)CC1` (stereo not given), the half-inhibitory concentration (IC50) was greater than 20 µg/mL and the call was inactive.
The like results for `Cc1cc(-c2ccccc2)nnc1NCCN1CCOCC1` were, in that order, greater than 20 µg/mL and “inactive”.
The matching figures for `CC(C)CC(=O)N[C@H](C(=O)N[C@H](C(=O)N[C@@H](CC(C)C)[C@@H](O)CC(=O)N[C@@H](C)C(=O)N[C@@H](CC(C)C)[C@@H](O)CC(=O)O)C(C)C)C(C)C` (Isovaleryl-VV[Sta]A[Sta]-OH): greater than 20 µg/mL and “inactive”.
The like results for `Cc1c(-c2ccccc2)oc2c(C(=O)OCCN3CCCCC3)cccc2c1=O` were, in that order, greater than 20 µg/mL and “inactive”.
Take `CCCCc1ccc(C(=O)O)nc1`: the 50% cytotoxic concentration (CC50) is greater than 6 µg/mL, the IC50 turned out to be 3.88 µg/mL (≈ 21.7 µM) and the outcome was active.
The matching figures for `CCCCOc1ccc(CC(=O)NO)cc1`: greater than 6 µg/mL, greater than 20 µg/mL and “inactive”.
The like results for `CCCCc1ccc2nc(NC(=O)OC)[nH]c2c1` were, in that order, 0.043 µg/mL (≈ 0.174 µM), greater than 20 µg/mL and “inactive”.
Turning to `COc1ccc(CC(C)(N)C(=O)O)cc1OC` (stereo not given), the CC50 is greater than 6 µg/mL, the IC50 is greater than 20 µg/mL and the outcome was inactive.
For `Cc1cc(CC(=O)O)n(C)c1C(=O)c1ccc(Cl)cc1`, the IC50 is greater than 20 µg/mL and the result was inactive.
The like results for `O=C(CCCN1CCN(c2ccccn2)CC1)c1ccc(F)cc1` were, in that order, greater than 20 µg/mL and “inactive”.
The matching figures for `C[C@H]1[C@H](C)CC[C@]2(C(=O)O)CC[C@]3(C)C(=CC[C@@H]4[C@@]5(C)CC[C@H](O)C(C)(C)[C@@H]5CC[C@]43C)[C@H]12`: greater than 20 µg/mL and “inactive”.
The matching figures for `CN(C)CCC(c1ccc(Cl)cc1)c1ccccn1` (stereo not given): greater than 20 µg/mL and “inactive”.
For the compound `CCc1cc(C(N)=S)ccn1`, the IC50 is 1.95 µg/mL (≈ 11.7 µM) and the call was active.
The like results for `Cc1c(C)c2c(c(C)c1O)CCC(C)(C(=O)O)O2` (stereo not given) were, in that order, greater than 20 µg/mL and “inactive”.
For `Nc1nc2c(c(=O)[nH]1)N(C=O)C(CNc1ccc(C(=O)N[C@@H](CCC(=O)O)C(=O)O)cc1)CN2` (stereo not given in full), the IC50 was greater than 20 µg/mL and the outcome was inactive.
The matching figures for `O=C(CCCN1CCC(O)(c2ccc(Br)cc2)CC1)c1ccc(F)cc1`: greater than 20 µg/mL and “inactive”.
The like results for `O=C(CCCN1CCC(O)(c2ccc(Cl)cc2)CC1)c1ccc(F)cc1` were, in that order, greater than 20 µg/mL and “inactive”.
Regarding `CN(C)C(=O)C(CCN1CCC(O)(c2ccc(Cl)cc2)CC1)(c1ccccc1)c1ccccc1`, the IC50 stood at 10.9 µg/mL (≈ 22.9 µM) and the compound was called active.
The like results for `CN1CC[C@@]2(C)c3cc(O)ccc3N(C)[C@H]12` were, in that order, greater than 20 µg/mL and “inactive”.
`CN1CCCN(C(c2ccccc2)c2ccc(Cl)cc2)CC1` (stereo not given): the half-maximal cytotoxic concentration (CC50) was greater than 6 µg/mL, the half-inhibitory concentration (IC50) came to 19.3 µg/mL (≈ 61.3 µM) and the outcome was active.
`OCCN1CCN(CC/C=C2/c3ccccc3Sc3ccc(Cl)cc32)CC1`: the CC50 is greater than 6 µg/mL, the half-maximal inhibitory concentration (IC50) came out at 9.26 µg/mL (≈ 23.1 µM) and the call was active.
As for `CN1CCN(C(c2ccccc2)c2ccccc2)CC1`, the IC50 is greater than 20 µg/mL and the result was inactive.
In the case of `CC(CN(C)C)CN1c2ccccc2Sc2ccccc21` (stereo not given), the CC50 is greater than 6 µg/mL, the 50% inhibitory concentration (IC50) was greater than 20 µg/mL and the compound was called inactive.
Turning to `CC(=O)Nc1ccc(O)cc1`, the 50% inhibitory concentration (IC50) is greater than 20 µg/mL and the compound was classed as inactive.
The matching figures for `CCN[C@H]1C[C@H](C)S(=O)(=O)c2sc(S(N)(=O)=O)cc21`: greater than 20 µg/mL and “inactive”.
The matching figures for `CC(C)NNC(=O)c1ccncc1`: greater than 20 µg/mL and “inactive”.
The matching figures for `Cc1cc(C(=O)NNCc2ccccc2)no1`: greater than 20 µg/mL and “inactive”.
For the compound `C[N+]1(C)CCC(=C(c2ccccc2)c2ccccc2)CC1`, the IC50 was greater than 20 µg/mL and the compound was classed as inactive.
`CN(C)CCC=C1c2ccccc2CCc2ccccc21`: the CC50 was greater than 6 µg/mL, the IC50 is 16.2 µg/mL (≈ 58.3 µM) and the outcome was active.
